VP16 counter – counter-screen for ROR gamma inhibitors: Gal4-VP16 reporter | Drosophila S2 Gal4-VP16 UAS-luciferase, luminescence, 20 h | Potency, µM (doses to about 53.6 µM), actives largely listed as inhibitors | actives 3.5% (n = 310,000);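 also: Gal4-VP16 expression switched on by copper sulfate through the metallothionein promoter; nearly all actives have a fitted effect of over 50% in size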
RORgamma inh – ROR gamma (mouse) transcription inhibition; actives 5.4% (n = 310,000); P51450; AID 2551; Potency, µM (doses to about 53.6 µM), actives largely listed as inhibitors; Drosophila S2 Gal4-RORgamma UAS-luciferase reporter, 20 h; also: nearly all actives have a fitted effect of over 60% in size
Target sequence (P51450 whole entry, looked up, the tested form may be a part): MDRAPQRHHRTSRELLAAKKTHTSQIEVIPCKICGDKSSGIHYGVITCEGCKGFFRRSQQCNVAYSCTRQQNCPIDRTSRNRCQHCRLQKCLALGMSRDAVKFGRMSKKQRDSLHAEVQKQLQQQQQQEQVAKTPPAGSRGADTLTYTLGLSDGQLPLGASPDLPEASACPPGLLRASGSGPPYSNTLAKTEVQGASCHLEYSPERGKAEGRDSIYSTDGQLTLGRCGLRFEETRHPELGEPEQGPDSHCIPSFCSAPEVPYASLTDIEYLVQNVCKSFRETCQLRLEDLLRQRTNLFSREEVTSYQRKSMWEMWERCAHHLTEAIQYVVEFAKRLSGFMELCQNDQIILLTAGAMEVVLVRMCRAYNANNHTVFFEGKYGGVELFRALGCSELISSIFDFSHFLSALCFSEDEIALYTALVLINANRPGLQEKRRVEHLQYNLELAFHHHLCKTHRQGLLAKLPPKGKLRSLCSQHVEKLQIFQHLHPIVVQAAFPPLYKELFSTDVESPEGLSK
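Luminescence from a UAS-regulated Photinus luciferase reporter in stably transfected Drosophila Schneider cells is measured; decreased signal marks ROR gamma inhibition. Fusion expression is induced by 700 uM copper sulfate for 20 hr.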
KinaseGlo FLuc – Kinase-Glo luciferase inhibition (counter-screen). Kinase-Glo luciferase, ATP luminescence, 8 min. Q27757. actives 0.28% (n = 200,000). Potency, µM (doses to about 38.3 µM), most hits filed as inhibitors. AID 1379; also: nearly all actives have a fitted effect of over 60% in size
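Luminescence was the read-out, taken after 8-minute incubation at ambient temperature. Luciferase turned over luciferin with 10 uM ATP in imidazole pH 7.2 buffer containing KCl, MgCl2, Tween 20 and BSA.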
Of the large screens only hits and unclear results are named; the others gave an inactive call. A selection: hits, their analogues and other compounds. The true share with any hit is near 6.4%. Calls follow the shape of the dose curve; as a rule, active = well fitted curve in the direction sought with a large enough effect; inconclusive = small, poorly fitted or top-dose-only effect, or another doubt; inactive = no such curve, though single readings can be large; an effect the other way counts as inactive or inconclusive.

COc1ccc(NC(=S)NC(NC(=O)c2ccccc2Cl)C(Cl)(Cl)Cl)c([N+](=O)[O-])c1 (configuration not stated)	RORgamma inh inconclusive
Cc1ccc(C2CC(c3ccc(Cl)cc3)=NNC2=O)cc1 (configuration not stated)	VP16 counter 14µM, RORgamma inh inconclusive
CC(C)c1nnc(NC(=O)CS(=O)(=O)c2ccccc2)s1	none (no result: KinaseGlo FLuc)
O=C(N/N=C1/C[C@@H](O)[C@@H](O)[C@@H]2[C@@H]3C(=O)N(Cc4ccc5c(c4)OCO5)C(=O)[C@H]3CC[C@@H]12)OCc1ccccc1	none (no result: KinaseGlo FLuc)
O=C(NNC(=O)c1cc2cc(Br)ccc2oc1=O)c1ccc(O)cc1O	VP16 counter inconclusive, RORgamma inh 10µM
O=C(Nc1ccc(Cl)cc1C(F)(F)F)C(Sc1nnc(-c2cccs2)o1)c1ccccc1 (configuration not stated)	none (no result: KinaseGlo FLuc)
Cc1cc(C(=O)COC(=O)c2cc(O)c3ccccc3c2O)c(C)n1CC1CCCO1 (configuration not stated)	RORgamma inh 16µM
O=C(NNC1=NCCC1)c1cccc(Br)c1	VP16 counter inconclusive, RORgamma inh inconclusive
Cc1nc(NC(=O)/C=C/c2ccccc2)sc1C(=O)Nc1ccccc1Cl	VP16 counter inconclusive, RORgamma inh 15.8µM
CCCn1c(-c2ccc(F)cc2)nc2c(NCCCN3CCOCC3)nc(C)nc21	none
CCOc1ccc(NC(=O)CN(C)C(=O)C2CCCC2)cc1OCC	none (no result: KinaseGlo FLuc)
O=C(N/N=C/C=C/c1ccccc1)c1cccnc1	VP16 counter inconclusive, RORgamma inh 5.62µM (no result: KinaseGlo FLuc)
COc1cc2c(cc1OC)C(C)N(C(=O)Cc1ccc(C(F)(F)F)cc1)CC2 (configuration not stated)	none (no result: KinaseGlo FLuc)
Cc1cccc(C)c1NC(=O)NC1(C(=O)N2CCCCC2)CCCCC1	none (no result: KinaseGlo FLuc)
C=CCN(CC=C)S(=O)(=O)c1ccc(NC(=S)NC(=O)/C=C/c2ccccc2)cc1	RORgamma inh 2.5µM
Cc1ccc2nc(-c3ccc(SCC(=O)Nc4ccc5c(c4)OCCO5)nc3)[nH]c2c1	RORgamma inh inconclusive
CCC(CC)NC(=O)COc1ccc(OC)cc1C=O	none
Cc1onc(-c2ccccc2Cl)c1C(=O)Nc1ccc(F)c(F)c1	none
CC(=O)Nc1ccc(S(=O)(=O)N(CC(=O)Nc2cc(C)on2)Cc2ccc(F)cc2)cc1	VP16 counter inconclusive (no result: KinaseGlo FLuc)
CCNC(=O)O/N=C1\CCCCC1c1ccc([N+](=O)[O-])cc1[N+](=O)[O-] (configuration not stated)	none (no result: KinaseGlo FLuc)
CC(C)(C)c1ccc(C(CC(=O)O)NC(=O)Cc2ccc(Cl)cc2)cc1 (configuration not stated)	none (no result: KinaseGlo FLuc)
CNC(=O)c1[nH]cnc1C(=O)NCC(=O)OC(C)(C)C	none (no result: KinaseGlo FLuc)
CC1=NN(c2ccccc2C(=O)O)C(=O)C1N=Nc1ccccc1 (configuration not stated)	none (no result: KinaseGlo FLuc)
CN1CCN(c2ncc3nc(-c4cccc(C#N)c4)c(=O)n(C)c3n2)CC1	none (no result: KinaseGlo FLuc)
COc1ccc(-c2n[nH]c(C)c2-c2cscn2)c(O)c1	RORgamma inh inconclusive (no result: KinaseGlo FLuc)
CC(C)Oc1ccc(C(=O)Nc2ccc(N3CCN(C(=O)c4ccco4)CC3)cc2)cc1	RORgamma inh inconclusive (no result: KinaseGlo FLuc)
CN(Cc1ccccc1)C(=O)c1cn(C)c2ccc(S(=O)(=O)N3CCCC3)cc2c1=O	none (no result: KinaseGlo FLuc)
CCCCn1c(CNC(=O)c2cccs2)nc2ccccc21	VP16 counter inconclusive, RORgamma inh 11µM
O=C(Nc1nnc(-c2ccc3c(c2)CCCC3)o1)c1ccccc1Cl	VP16 counter 0.794µM, RORgamma inh 1.26µM
Cn1ncc2c(NNC(=O)c3ccccc3Cl)ncnc21	VP16 counter inconclusive, RORgamma inh 1µM
Cc1cccc(NC(=S)NC2CCSc3ccccc32)c1 (configuration not stated)	VP16 counter 5.6µM, RORgamma inh 3.5µM (no result: KinaseGlo FLuc)
COc1cnc(-c2ccccn2)nc1Oc1ccc(Cl)cc1	VP16 counter 8.9µM, RORgamma inh 3.5µM
c1ccc(-n2ncc3c(N4CCCCC4)ncnc32)cc1	VP16 counter 5.6µM, RORgamma inh 5µM
COC(=O)C1=C(N)N(c2ccccc2F)C2=C(C(=O)CC(C)(C)C2)C1c1ccc(OC)c(OC)c1 (configuration not stated)	none
CCOc1ccccc1OCC(=O)N/N=C(\C)Cc1ccc(OC)cc1	none
CN(C)Cc1c(C(=O)N/N=C/c2ccncc2)nnn1-c1nonc1N	none (no result: KinaseGlo FLuc)
O=c1cc(-c2ccccc2)[nH]c2nc3ccccc3n12	RORgamma inh inconclusive, KinaseGlo FLuc 13µM
CCN1CCN(c2ncnc3c2cnn3-c2ccccc2)CC1	none
CC1CCCN(c2ncnc3c2cnn3-c2ccccc2)C1 (configuration not stated)	VP16 counter 5µM, RORgamma inh inconclusive (no result: KinaseGlo FLuc)
Cc1ccc(NC(=O)c2nc[nH]c2C(=O)NCC(=O)OC(C)(C)C)cc1	VP16 counter inconclusive, RORgamma inh 6.3µM (no result: KinaseGlo FLuc)
O=C(c1cc(S(=O)(=O)N2CCOCC2)ccc1Cl)N1CCc2ccccc2C1	none (no result: KinaseGlo FLuc)
C[C@H]1CN=C(Nc2ccccc2)N1CC1CCCCC1	none (no result: KinaseGlo FLuc)
CC(=O)c1cccc(NC(=O)C2CCN(C(=O)c3cccs3)CC2)c1	none (no result: KinaseGlo FLuc)
COc1ccc(CN(C(=O)c2ccccc2Br)C2CCS(=O)(=O)C2)cc1 (configuration not stated)	VP16 counter inconclusive (no result: KinaseGlo FLuc)
Cc1ccc(S(=O)(=O)NC(C)(C)CN2CCc3ccccc3C2)cc1	none (no result: KinaseGlo FLuc)
COc1ccc(S(=O)(=O)NCCCC(=O)Nc2ccc(Sc3ccc(N)cc3)cc2)cc1	VP16 counter inconclusive (no result: KinaseGlo FLuc)
COc1ccc(OCC(=O)Nc2ccc(C)cc2)cc1	none
O=C(CSc1cccc[n+]1[O-])CSc1cccc[n+]1[O-]	VP16 counter inconclusive, RORgamma inh 3.98µM
CC(C)COc1nc2ccccc2c(=O)n1OCC(=O)O	none
S=C(NCCSCc1ccc(Cl)cc1)Nc1ccccc1	VP16 counter 11µM, RORgamma inh 2.5µM
CCOC(=O)c1cccc(NC(=O)C2(S(=O)(=O)c3ccc(C)cc3)CC2)c1	none
O=C(O)c1ccc(S(=O)(=O)N=Nc2c(O)[nH]c3ccccc23)cc1	none (no result: VP16 counter, RORgamma inh)
S=C(c1cn(Cc2ccc(Br)cc2)c2ccccc12)N1CCOCC1	VP16 counter inconclusive, RORgamma inh 14µM
CC1(C)OC(=O)C(=CNNc2c(Cl)cc(Cl)cc2Cl)C(=O)O1	none (no result: KinaseGlo FLuc)
C=CCOC(=O)N[C@@H](c1ccc(Br)cc1)C(C(C)=O)C(C)=O	none
CC(C)C(=O)NCc1cc(-c2ccccc2)no1	none
O=C(N/N=C/c1ccccn1)c1cc(-c2ccc(Cl)cc2)nc2ccccc12	VP16 counter 0.71µM, RORgamma inh 0.4µM
Cc1c(/C=N/NC(=O)c2cc(Br)ccc2O)c(=O)n(C)c(=O)n1C	none (no result: KinaseGlo FLuc)
O=C(NC(=S)Nc1ccccc1)c1ccc(-c2ccccc2)cc1	VP16 counter 4.5µM, RORgamma inh 3.5µM
CC(=O)NNc1ncnc2c1cnn2-c1ccc(C)c(Cl)c1	VP16 counter inconclusive, RORgamma inh inconclusive
CC(C)CC(=O)NC(=S)Nc1ccccc1F	VP16 counter inconclusive, RORgamma inh 10µM
Cc1nc([N+](=O)[O-])cn1CC(=O)Nc1ccc([N+](=O)[O-])cc1	none (no result: KinaseGlo FLuc)
CNc1nc2ccccc2n1CC(=O)c1ccccc1	none (no result: KinaseGlo FLuc)
C=CCc1cc(C(=O)N2CCCCC2)ccc1O	none (no result: VP16 counter)

High-throughput results as filed in PubChem.
